Hit rate of the full screen: of about 5,500 compounds, about 2,000 (36%) were called active. About 18% were inconclusive and are not listed. Cut-off read from the data, not from the text of the source: active = normalized growth mostly below about 0.91 (no sharp cut-off); inconclusive = no clear call, values can overlap the other calls; inactive = mostly above about 0.92. Some of the results follow.
Assay: chemical genetic growth profiling, strain panel (AID 1159580);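 note: tested at 20 µM; growth read once vehicle control cultures reached saturation at 30 °C; 1 = growth at the plate median or of vehicle wells; lower values mean less growth of the strain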
Conditions: growth OD

Measured: normalized growth

NCC(O)CC(=O)O (centres undefined)
inactive: S. cerevisiae deletion strains, locus YKL009W, strain mrt4, active compounds read low 0.991 | S. cerevisiae deletion strains, locus YKL068W, active compounds read low 0.999 | S. cerevisiae deletion strains, locus YKL085W, strain MDH1 (second series), active compounds read low 1 | S. cerevisiae deletion strains, locus YKL085W, strain MDH1, active compounds read low 1 | S. cerevisiae deletion strains, locus YKL160W, strain elf1, active compounds read low 1.02 | S. cerevisiae deletion strains, locus YKL190W, strain CNB1, active compounds read low 1.02 | S. cerevisiae deletion strains, locus YKR001C, strain vps1, active compounds read low 1 | S. cerevisiae deletion strains, locus YKR026C, strain gcn3, active compounds read low 0.959 | S. cerevisiae deletion strains, locus YKR091W, strain srl3, active compounds read low 0.974 | S. cerevisiae deletion strains, locus YLL001W, strain dnm1, active compounds read low 0.987 | S. cerevisiae deletion strains, locus YLL026W, active compounds read low 0.996 | S. cerevisiae deletion strains, locus YLL041C, strain sdh2, active compounds read low 1 | S. cerevisiae deletion strains, locus YLR027C, strain aat2, active compounds read low 0.97 | S. cerevisiae deletion strains, locus YLR039C, strain RIC1, active compounds read low 1.04 | S. cerevisiae deletion strains, locus YLR058C, strain SHM2, active compounds read low 1.02 | S. cerevisiae deletion strains, locus YLR102C, strain apc9, active compounds read low 1 | S. cerevisiae deletion strains, locus YLR113W, strain HOG1, active compounds read low 0.976 | S. cerevisiae deletion strains, locus YLR221C, strain rsa3, active compounds read low 1.01 | S. cerevisiae deletion strains, locus YLR258W, strain gsy2, active compounds read low 1 | S. cerevisiae deletion strains, locus YLR262C, strain YPT6 (second series), active compounds read low 1 | S. cerevisiae deletion strains, locus YLR262C, strain YPT6, active compounds read low 1.03 | S. cerevisiae deletion strains, locus YLR268W, strain sec22, active compounds read low 0.998 | S. cerevisiae deletion strains, locus YLR320W, strain mms22, active compounds read low 1 | S. cerevisiae deletion strains, locus YLR330W, strain CHS5, active compounds read low 1.01 | S. cerevisiae deletion strains, locus YLR342W, strain FKS1 (second series), active compounds read low 1.02 | S. cerevisiae deletion strains, locus YLR342W, strain FKS1, active compounds read low 0.968 | S. cerevisiae deletion strains, locus YLR357W, strain rsc2, active compounds read low 0.972 | S. cerevisiae deletion strains, locus YLR370C, strain arc18, active compounds read low 0.973 | S. cerevisiae deletion strains, locus YLR371W, strain rom2, active compounds read low 1 | S. cerevisiae deletion strains, locus YLR384C, strain iki3, active compounds read low 0.979 | S. cerevisiae deletion strains, locus YLR418C, strain cdc73, active compounds read low 0.988 | S. cerevisiae deletion strains, locus YML016C, strain PPZ1, active compounds read low 1.01 | S. cerevisiae deletion strains, locus YML032C, strain rad52, active compounds read low 1.01 | S. cerevisiae deletion strains, locus YML120C, strain ndi1, active compounds read low 0.994 | S. cerevisiae deletion strains, locus YML124C, strain tub3, active compounds read low 1 | S. cerevisiae deletion strains, locus YMR058W, strain fet3, active compounds read low 0.972 | S. cerevisiae deletion strains, locus YMR078C, strain ctf18, active compounds read low 1 | S. cerevisiae deletion strains, locus YMR125W, strain sto1, active compounds read low 0.958 | S. cerevisiae deletion strains, locus YMR129W, active compounds read low 0.978 | S. cerevisiae deletion strains, locus YMR205C, strain PFK2, active compounds read low 0.965 | S. cerevisiae deletion strains, locus YMR223W, strain ubp8, active compounds read low 1 | S. cerevisiae deletion strains, locus YMR231W, strain pep5, active compounds read low 0.968 | S. cerevisiae deletion strains, locus YMR263W, strain SAP30, active compounds read low 1.01 | S. cerevisiae deletion strains, locus YMR307W, strain GAS1, active compounds read low 0.988 | S. cerevisiae deletion strains, locus YNL067W, strain RPL9B, active compounds read low 1.01 | S. cerevisiae deletion strains, locus YNL071W, strain lat1, active compounds read low 0.981 | S. cerevisiae deletion strains, locus YNL128W, strain TEP1, active compounds read low 1.02 | S. cerevisiae deletion strains, locus YNL183C, strain NPR1, active compounds read low 0.931 | S. cerevisiae deletion strains, locus YNL209W, strain ssb2, active compounds read low 0.985 | S. cerevisiae deletion strains, locus YNL233W, strain BNI4, active compounds read low 1.04 | S. cerevisiae deletion strains, locus YNL248C, strain rpa49, active compounds read low 1.02 | S. cerevisiae deletion strains, locus YNL250W, strain rad50, active compounds read low 0.99 | S. cerevisiae deletion strains, locus YNL271C, strain bni1, active compounds read low 0.992 | S. cerevisiae deletion strains, locus YNL298W, strain CLA4, active compounds read low 0.992 | S. cerevisiae deletion strains, locus YNL307C, strain MCK1, active compounds read low 1.01 | S. cerevisiae deletion strains, locus YNL322C, strain KRE1 (second series), active compounds read low 0.958 | S. cerevisiae deletion strains, locus YNL322C, strain KRE1, active compounds read low 1.02 | S. cerevisiae deletion strains, locus YNR049C, strain mso1, active compounds read low 0.983 | S. cerevisiae deletion strains, locus YNR052C, strain pop2, active compounds read low 1 | S. cerevisiae deletion strains, locus YOL006C, strain TOP1, active compounds read low 0.988 | S. cerevisiae deletion strains, locus YOL012C, strain htz1 0.788 | S. cerevisiae deletion strains, locus YOL147C, strain pex11, active compounds read low 1 | S. cerevisiae deletion strains, locus YOR001W, strain rrp6, active compounds read low 1.02 | S. cerevisiae deletion strains, locus YOR061W, strain CKA2, active compounds read low 1.01 | S. cerevisiae deletion strains, locus YOR069W, strain VPS5, active compounds read low 1.01 | S. cerevisiae deletion strains, locus YOR070C, strain gyp1, active compounds read low 0.991 | S. cerevisiae deletion strains, locus YOR080W, strain dia2, active compounds read low 0.979 | S. cerevisiae deletion strains, locus YOR083W, strain WHI5, active compounds read low 1.03 | S. cerevisiae deletion strains, locus YOR106W, strain vam3, active compounds read low 0.978 | S. cerevisiae deletion strains, locus YOR136W, strain idh2, active compounds read low 1 | S. cerevisiae deletion strains, locus YOR144C, strain elg1, active compounds read low 0.999 | S. cerevisiae deletion strains, locus YOR184W, strain ser1, active compounds read low 1 | S. cerevisiae deletion strains, locus YOR231W, strain MKK1, active compounds read low 1.02 | S. cerevisiae deletion strains, locus YOR265W, strain rbl2, active compounds read low 0.989 | S. cerevisiae deletion strains, locus YOR270C, strain vph1, active compounds read low 0.987 | S. cerevisiae deletion strains, locus YOR290C, strain snf2, active compounds read low 0.938 | S. cerevisiae deletion strains, locus YOR316C, strain cot1, active compounds read low 1.01 | S. cerevisiae deletion strains, locus YPL051W, strain arl3, active compounds read low 1.02 | S. cerevisiae deletion strains, locus YPL078C, strain atp4, active compounds read low 0.998 | S. cerevisiae deletion strains, locus YPL106C, strain sse1, active compounds read low 0.985 | S. cerevisiae deletion strains, locus YPL240C, strain hsp82, active compounds read low 1 | S. cerevisiae deletion strains, locus YPL241C, strain CIN2, active compounds read low 1.01 | S. cerevisiae deletion strains, locus YPL256C, strain CLN2, active compounds read low 1.01 | S. cerevisiae deletion strains, locus YPR119W, strain clb2, active compounds read low 0.996 | S. cerevisiae deletion strains, locus YPR141C, strain kar3, active compounds read low 0.994 | S. cerevisiae deletion strains, locus YPR163C, strain tif3, active compounds read low 0.993 | S. cerevisiae deletion strains, locus YPR167C, strain met16, active compounds read low 0.995 | S. cerevisiae deletion strains, strain wtn01, active compounds read low 0.99 | S. cerevisiae strains, strain wild type, active compounds read low 1.02

— PubChem BioAssay AID1159580 (chemical genetic matrix, 2015)
